Results as given in the supplement of paper PMC3724861.
The sample as a whole holds a higher share of hits than the screen did. The hit rate among all sequences tested is not known here.

What follows are sequences tested on T1, Caupolican (Caup) homeodomain DNA-binding domain (assay: PBM E-score (8-mer, recovered from the published 9-mer minima) (E-score (dimensionless, -0.5 to 0.5)); Drosophila protein; higher = stronger relative binding preference, active = 0.31 or more).
T1 sequence: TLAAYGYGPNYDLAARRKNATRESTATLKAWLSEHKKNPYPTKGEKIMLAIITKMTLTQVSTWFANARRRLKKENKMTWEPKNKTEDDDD
In short: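 Caup's homeodomain DNA-binding domain (residues 214-303) was made by in vitro transcription and translation and applied at 100 nM to custom-designed protein binding microarrays. Each value is an enrichment score that gives relative binding preference for a short DNA word, with higher meaning stronger. The 8-mer values were recovered from published 9-mer scores, each of which was the minimum of its two constituent 8-mer scores. A cutoff of 0.31 marks candidate sites.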

Sequence	PBM E-score
AGATCCAT	-0.0856 (inactive)
CTATACAC	0.0914 (inactive)
AGTCGAAA	0.0145 (inactive)
AAATCACA	0.108 (inactive)
CAGGGGAC	-0.193 (inactive)
AGGTAGGA	-0.0302 (inactive)
AATTCGTC	0.0479 (inactive)
AGATGTAC	0.299 (inactive)
GAGTGTAA	0.11 (inactive)
TCTTGTAA	0.371 (active)
GGGATATA	-0.0036 (inactive)
CTTGAAGA	-0.0903 (inactive)
AACAACAC	0.392 (active)
CCTAAAAC	-0.07 (inactive)
GCGCCACA	-0.129 (inactive)
ATCGGGGG	-0.264 (inactive)
ACCTACCT	-0.066 (inactive)
TAGTGTGA	0.108 (inactive)
TGCAGTAA	0.0534 (inactive)
AATGTAGA	0.139 (inactive)
AAGCCTGC	-0.156 (inactive)
ACTACACG	≥ 0.357 (active)
CTACATGA	0.36 (active)
GGTGTTAA	0.18 (inactive)
ACAAGTAT	0.314 (active)

Sequence	PBM E-score
ATACATCG	0.273 (inactive)
CAAACATG	0.391 (active)
AGAGTCAC	-0.0337 (inactive)
CATTTACA	0.239 (inactive)
AGTGTACC	0.207 (inactive)
CGAAGTCC	-0.149 (inactive)
CGTACACG	0.341 (active)
AACACGAC	0.321 (active)
CCTTCTAC	-0.131 (inactive)
CCTGAGCG	-0.215 (inactive)
AGGACATG	0.38 (active)
ACATACAA	0.386 (active)
AATACAGA	0.18 (inactive)
AGACATGG	0.329 (active)
ACATACAC	0.352 (active)
CGGCCTAC	-0.0509 (inactive)
CACATGTG	0.18 (inactive)
AAAGTCAC	0.0854 (inactive)
AATTAACA	0.326 (active)
CGAAGGTC	-0.156 (inactive)
CCGTGTCA	0.278 (inactive)
CTAGTACC	0.201 (inactive)
GACACATA	0.264 (inactive)
GTTGTTGA	0.321 (active)
AAGTCTGT	0.139 (inactive)

Sequence	PBM E-score
GCGCCGAC	-0.199 (inactive)
ATTGTATC	0.215 (inactive)
AAATTGGG	-0.0398 (inactive)
CAACTTGA	0.0844 (inactive)
ATGTATAC	0.356 (active)
AAAACCGG	-0.0173 (inactive)
GTCAACAA	0.285 (inactive)
GGCGAGTA	-0.0986 (inactive)
ATAAGGAA	0.0175 (inactive)
AGACATCA	0.197 (inactive)
ACGCATCC	-0.0982 (inactive)
AAGCATCA	0.0394 (inactive)
ACACGGTC	0.219 (inactive)
AACATGTA	≥ 0.48 (active)
CTAGACAA	0.0936 (inactive)
GGCTTGGA	-0.0906 (inactive)
TGCACGCA	-0.0359 (inactive)
CCGGGTCA	-0.18 (inactive)
AGGTGGCC	-0.286 (inactive)
CAAAGTTC	-0.0431 (inactive)
CTGACATA	0.22 (inactive)
GAGCTGTA	0.079 (inactive)
CACATGCG	0.023 (inactive)
GTCATCTA	0.0593 (inactive)
CAGCCGCA	-0.26 (inactive)

Sequence	PBM E-score
CTATGACA	0.223 (inactive)
GTTGTAGA	0.291 (inactive)
TATCGCAA	0.0789 (inactive)
TGTAAACA	≥ 0.36 (active)
CCGTGTAA	0.35 (active)
ATGCCGGC	-0.134 (inactive)
ACCTGGAC	-0.0342 (inactive)
ACAACACT	0.326 (active)
TATGTAGA	0.226 (inactive)
CATCCCGC	-0.146 (inactive)
AGTTGGAG	-0.129 (inactive)
CTATTGGA	0.00708 (inactive)
TTAGACAA	0.206 (inactive)
ACATCAAC	0.235 (inactive)
CTGTTCAA	0.0792 (inactive)
GATGTCGC	0.201 (inactive)
CATACACA	0.309 (inactive)
CTGTCAAG	-0.017 (inactive)
TAACATCA	0.305 (inactive)
AGCGACAC	0.188 (inactive)
TAGCTCGA	-0.0721 (inactive)
ACATGCAG	0.294 (inactive)
GATGTCTA	0.23 (inactive)
ATCTTCGG	0.00377 (inactive)
AATTACAA	0.396 (active)

Sequence	PBM E-score
CCACAGGA	-0.0146 (inactive)
ACGTGTGG	0.0393 (inactive)
CAGATGCG	-0.00655 (inactive)
TACGCTCA	-0.00447 (inactive)
ATATTACA	0.35 (active)
GGCTTGCA	-0.0355 (inactive)
GCGTACAA	0.256 (inactive)
TGACTGAA	-0.0626 (inactive)
GGTGAACA	0.183 (inactive)
ACATCAAA	0.26 (inactive)
ACAAGGAT	0.315 (active)
AATTAGAC	0.132 (inactive)
CCAGGTCG	-0.0728 (inactive)
GAACACAA	0.317 (active)
AGTTCTGG	-0.0428 (inactive)
GTAGTAGA	0.0981 (inactive)
GGGTACAA	0.242 (inactive)
ATAAGTAT	0.0762 (inactive)
CATACAAC	0.27 (inactive)
AGAACCCT	-0.163 (inactive)
GTCTTGTA	0.352 (active)
GACACAAC	0.216 (inactive)
ATGTCGTA	0.337 (active)
AAAGGTTG	-0.00255 (inactive)
TCATTAAA	0.143 (inactive)

Sequence	PBM E-score
ATGAACAC	0.332 (active)
ACACAATA	0.31 (active)
ACGTCGAG	-0.0187 (inactive)
CTGTACAG	0.164 (inactive)
CCCACTAG	-0.195 (inactive)
AAACAACC	0.202 (inactive)
CTAACATC	0.208 (inactive)
GCTGTGGA	-0.0809 (inactive)
GGTGTCAA	0.197 (inactive)
AAACATCA	0.279 (inactive)
TATACATA	0.326 (active)
GGCATGGA	-0.0635 (inactive)
AAAATGTT	0.249 (inactive)
GGACAACC	0.169 (inactive)
AATATGTA	0.328 (active)
CGTACAAG	0.37 (active)
ACAACACC	0.301 (inactive)
GCCTTGAA	-0.119 (inactive)
GGTACAAA	0.256 (inactive)
AGTAACAG	0.19 (inactive)
ACCGCGTC	-0.0819 (inactive)
ACGCAATC	-0.0194 (inactive)
AACCAGGA	0.0369 (inactive)
